Drawing on PubChem BioAssay AID1851 (National Center for Advancing Translational Sciences (NCATS), 2009), this text covers AC50 and activity, negative = inhibition for 92 molecules.

Broadly, the AC50 is the midpoint of the concentration-response curve, whichever way the signal moves.

Molecules are shown by their SMILES. About 5,800 (36%) of roughly 16,000 compounds were called active. Inconclusive results (about 23%) are left out. Some of the results follow. Values without a mark were called inactive. Calls come from the whole dose curve; as a rule, active = well fitted curve in the direction sought with a large enough effect; inconclusive = small, poorly fitted or top-dose-only effect, or effect the other way; inactive = no such curve, though single readings can be large or run the other way.
% is set by controls: 0 for no effect and ±100 for the full control effect.

In the assay the target is Cytochrome P450 2C19 (Homo sapiens) (UniProt P33261). Description: Cytochrome panel assay with activity outcomes. The settings on record: recombinant CYP, pro-luciferin dealkylation, luminescence, p450-cyp2c19; series mostly up to 57.1 µM.
Chain of Cytochrome P450 2C19 (Homo sapiens) (P33261 whole entry, looked up): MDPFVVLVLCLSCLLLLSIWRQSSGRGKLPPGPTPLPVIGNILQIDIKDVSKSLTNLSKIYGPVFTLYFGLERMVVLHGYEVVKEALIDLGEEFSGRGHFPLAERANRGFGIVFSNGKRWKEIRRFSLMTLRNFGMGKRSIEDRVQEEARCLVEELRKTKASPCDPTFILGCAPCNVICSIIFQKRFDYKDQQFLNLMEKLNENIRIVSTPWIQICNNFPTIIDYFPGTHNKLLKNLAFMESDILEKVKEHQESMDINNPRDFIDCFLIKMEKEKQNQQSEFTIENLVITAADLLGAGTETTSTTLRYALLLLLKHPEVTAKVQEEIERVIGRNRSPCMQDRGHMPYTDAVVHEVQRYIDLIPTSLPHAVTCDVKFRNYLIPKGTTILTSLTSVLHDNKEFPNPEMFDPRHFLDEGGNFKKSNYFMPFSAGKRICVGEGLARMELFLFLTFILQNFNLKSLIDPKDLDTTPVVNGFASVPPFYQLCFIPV
For the molecule `N#C/C(=C\c1ccc(O)c(O)c1)C(=O)OCCc1cccs1`, the AC50 was 6.31 µM (active).

For the molecule `COc1ccccc1/C=C/C=N/N1CCN(Cc2cccc3ccccc23)CC1`, the AC50 was 14.1 µM (active).

For the molecule `C=CCSc1ccsc1C(=O)O`, the AC50 entry was “inactive”.

As for `COc1ccccc1-n1c(SCC(=O)N2CCCC2)nc2cccnc21`, the AC50 result is “inactive”.

In the case of `CC(Oc1ccccc1)c1ccnn1S(=O)(=O)c1ccccc1` (configuration not stated), the AC50 is 2 µM (active).

Take `Cc1cc(N2CCN(C)CC2)nc2ccc(NC(=O)CCC(=O)NCc3ccco3)cc12`: the AC50 result was “inactive”.

For `CCOC(=O)c1cnn(-c2ccc(C(C)C)cc2)c1NC(=O)C1CCC1`, the AC50 is 10 µM (active).

For `Cc1ncc([N+](=O)[O-])n1CC(=O)NCc1ccccc1`, the AC50 entry is “inactive”.

For the molecule `CC(=O)N1CCC2(CCCN(Cc3ccccc3)C2)CC1`, the AC50 entry was “inactive”.

With `CCCCC[C@H](O)c1cccc(OCc2ccc3ccccc3n2)c1`, the AC50 was 6.31 µM (active).

As to `CN(C)Cc1ccccc1-c1nc(NCc2ccccc2)c2ccccc2n1`, the AC50 result was “inactive”.

`CCCc1cc2c(cc1NC(=O)c1ccccc1Cl)OCO2`: the AC50 is 0.398 µM (active).

On to `N[C@@H](C(=O)O)c1ccc(C(=O)O)cc1`, for which the AC50 entry was “inactive”.

On to `COc1cc(OC)c(C2C(C(=O)Nc3ccc(C)cc3C)=C(C)Nc3ncnn32)cc1OC` (configuration not stated), for which the AC50 entry is “inactive”.

For `COc1ccc2nc(NC(=O)C3CCN(S(=O)(=O)c4cccc5nsnc45)CC3)sc2c1`, the AC50 was 1.41 µM (active).

Turning to `CCC(=O)Nc1ccc(/C(C)=N\NS(=O)(=O)c2ccc(C)cc2)cc1`, the half-maximal activity concentration (AC50) is 3.98 µM (active).

As for `O=C(c1ccccc1)c1ccc2n1CC[C@H]2C(=O)O`, the AC50 entry was “inactive”.

As for `CCN(CC)S(=O)(=O)c1ccc2c3c(cccc13)C(=O)S2`, the AC50 was 1 µM (active).

Regarding `O=C1COc2ccccc2CN1`, the AC50 entry was “inactive”.

With `Cc1cc(C)n2nc(-c3sccc3-n3cccc3)cc2n1`, the half-maximal activity concentration (AC50) is 7.08 µM (active).

As for `CCN(CC)[C@@H](C)CN1c2ccccc2Sc2ccccc21`, the activity, negative = inhibition was -42.8% [at 25.6 µM].

In the case of `O=C(c1ccccc1)c1nc2ccccc2n(CCCn2c(=O)c(C(=O)c3ccccc3)nc3ccccc32)c1=O`, the AC50 is 1 µM (active).

`COc1ccc(/C=N/n2c(-c3cccs3)n[nH]c2=S)cc1`: the AC50 was 17.8 µM (active).

As for `Cc1c(CCO)c(=O)n(-c2ccccc2)n1S(=O)(=O)c1c(Cl)cc(Cl)cc1Cl`, the AC50 was 2.82 µM (active).

For `O=C(NC(=S)Nc1cccc(Cl)c1N1CCCCC1)c1ccco1`, the AC50 was 6.31 µM (active).

Take `CCNc1ncc2ncc(=O)n(Cc3ccc(F)cc3)c2n1`: the AC50 was 15.8 µM (active).

Turning to `CCc1c(C)nc2ccc(Br)cc2c1Cl`, the AC50 was 3.55 µM (active).

In the case of `Cc1noc(C)c1C(=O)N1CCC2(CCN(Cc3cc(C(F)(F)F)cc(C(F)(F)F)c3)CC2)CC1`, the AC50 entry was “inactive”.

`O=C(CCCN1C(=O)C2C3C=CC(C3)C2C1=O)N1CCN(c2ccccc2)CC1` (configuration not stated): the AC50 entry is “inactive”.

Take `O=C(NCCOC(=O)c1ccc(C(=O)OCCNC(=O)c2cccnc2)s1)c1cccnc1`: the AC50 is 7.94 µM (active).

Consider `N#Cc1c[nH]n2c(=O)c3c(nc12)CCCC3`, for which the AC50 result was “inactive”.

On to `O=C(NC(N1CCCC1)C(Cl)(Cl)Cl)c1ccccc1` (configuration not stated), for which the AC50 is 7.94 µM (active).

Take `O=C(O)Cc1c(O)ccc2ccccc12`: the activity, negative = inhibition was 33.5% [at 11.4 µM].

Take `CC[N+](C)(CC)CCOC(=O)C1c2ccccc2Oc2ccccc21`: the AC50 entry was “inactive”.

In the case of `Cc1cccc(CNc2ncncc2-c2ccc3c(c2)OCO3)c1`, the AC50 is 0.501 µM (active).

With `COc1ccc(NC(=O)CN2c3cccc4cccc(c34)S2(=O)=O)cc1`, the AC50 was 10 µM (active).

`CC(=O)[C@@]1(O)Cc2c(O)c3c(c(O)c2[C@H](O[C@H]2C[C@H](N)[C@H](O)[C@H](C)O2)C1)C(=O)c1ccccc1C3=O`: the AC50 result is “inactive”.

Consider `Cc1cc(=O)oc(C)c1C(=O)N1CCCCC1`, for which the AC50 is 4.47 µM (active).

Regarding `Cc1ccc(C(=O)Nc2ccccc2Oc2ccccc2)cc1[N+](=O)[O-]`, the AC50 was 3.16 µM (active).

For `O=C(c1ccco1)N1CCC2(CCCN(c3ccccc3)C2)CC1`, the AC50 entry is “inactive”.

Turning to `O=C(O)c1cc2cc(OCc3ccccc3)ccc2[nH]1`, the AC50 entry was “inactive”.

Turning to `O=C(O)c1ccc(OCc2ccccc2)c(Cl)c1`, the activity, negative = inhibition is 18.7% [at 11.4 µM].

For `CCNc1ncc2nc(-c3ccc(Cl)cc3)c(=O)n(Cc3cccc(OC)c3)c2n1`, the AC50 entry was “inactive”.

As for `CC(C)=NO[C@@H](C)CN1CCCCc2nc(C)c(C)cc21`, the activity, negative = inhibition was -14.1% [at 11.4 µM].

Regarding `NC(N)=Nc1nc(CCN2C(=O)c3ccccc3C2=O)cs1`, the AC50 is 2.82 µM (active).

On to `COc1cc(C(=O)NC(=S)Nc2cccc(-c3cc4ccccc4oc3=O)c2)cc(OC)c1OC`, for which the AC50 is 5.01 µM (active).

Turning to `COc1cc(/C=C(\C#N)C(=O)c2ccc(O)c(O)c2)cc(I)c1O`, the AC50 result was “inactive”.

Take `CCOC(=O)c1ccc(N)cc1`: the activity, negative = inhibition was -12.8% [at 25.6 µM].

As to `COc1ccc(/C=C/C(=O)Oc2cccc(/C=N/NC(=O)COc3c(C)cccc3C)c2)cc1`, the AC50 result was “inactive”.

`Cn1c([N+](=O)[O-])cnc1COC(N)=O`: the AC50 entry is “inactive”.

Regarding `Cc1ccc(/C=C/C2=Cc3c(sc(NC(=O)CSc4n[nH]c(N)n4)c3C#N)C(C)(C)C2)o1`, the AC50 was 4.47 µM (active).

Consider `C=CC1=C(C(=O)O)N2C(=O)[C@@H](NC(=O)/C(=N\OCC(=O)O)c3csc(N)n3)[C@@H]2SC1`, for which the AC50 entry is “inactive”.

In the case of `O=C(c1cnn(-c2ccccc2)c1)c1ccc2ccccc2c1O`, the AC50 is 5.62 µM (active).

Turning to `CCCCC(=O)Nc1sc2c(c1C(=O)OCC)CCC(C=O)=C2Cl`, the AC50 is 14.1 µM (active).

Regarding `CCN1CCN(Cc2ccc(NC(=O)Nc3cccs3)cc2)CC1`, the AC50 entry was “inactive”.

In the case of `N#CC1(Nc2ccc(-c3ccc(NC4(C#N)CCCC4)cc3)cc2)CCCC1`, the activity, negative = inhibition was 4.93% [at 11.4 µM].

On to `O=C(c1c(O)c2ccc(Cl)cc2[nH]c1=O)C1CC1`, for which the AC50 entry is “inactive”.

On to `C[C@@H](c1ccccc1)N1C(=O)[C@H]2[C@H]3[C@H](O)[C@H](O)C/C(=N/OC[C@@H](O)COCc4ccco4)[C@H]3CC[C@@H]2C1=O`, for which the activity, negative = inhibition was -25% [at 11.4 µM].

As to `CCOc1ccccc1C1C(C#N)=C(N)Oc2n[nH]c(CC)c21` (configuration not stated), the AC50 was 6.31 µM (active).

With `C[C@@H]1Cc2ccccc2N1NC(=O)c1ccc(Cl)c(S(N)=O)c1` (some centres not stated), the AC50 entry is “inactive”.

Turning to `O=C(c1cccc(F)c1)N1CCC2(CC1)CN(c1ccc(-c3ccccc3)cc1)C2`, the AC50 entry is “inactive”.

As to `CN(C)[C@H]1C(=O)C(C(=O)NCN2CCCC2)=C(O)[C@]2(O)C(=O)C3=C(O)c4c(O)cccc4[C@](C)(O)[C@H]3C[C@H]12`, the activity, negative = inhibition is -26.1% [at 11.4 µM].

For `COc1ccc(CNc2ncncc2-c2cccc(C#N)c2)c(OC)c1`, the AC50 is 5.01 µM (active).

Consider `COc1ccc(CNC(=O)C2CSC(=O)C2)cc1` (configuration not stated), for which the AC50 entry was “inactive”.

`CCCNC(=O)OC[C@@H]1O[C@H](CCON=C(C)C)C=C[C@@H]1Oc1ccc(OC)cc1`: the activity, negative = inhibition was -39.5% [at 11.4 µM].

`COc1cc2cc3c4cc(OC)c(OC)cc4cc[n+]3c(C)c2cc1OC`: the AC50 result is “inactive”.

Turning to `Oc1ccccc1CNCc1ccccc1O`, the activity, negative = inhibition was -44.5% [at 11.4 µM].

Take `O=C(Nc1ccc2c(c1)OCCO2)c1cc2sccc2n1Cc1ccccc1`: the AC50 was 3.16 µM (active).

Take `COc1cc(N)c(Cl)cc1C(=O)CCC1CCN(CCNS(C)(=O)=O)CC1`: the AC50 is 10 µM (active).

As to `CC(C)=NNc1ncnc2nc[nH]c12`, the activity, negative = inhibition is 43.1% [at 11.4 µM].

With `O=C(O)c1ccccc1/C=N\N=C1c2ccccc2-c2ccccc21`, the activity, negative = inhibition was 2.09% [at 11.4 µM].

For the molecule `O=C(c1ccncc1)N1CCC2(CC1)CCN(c1ncccn1)CC2`, the AC50 was 2.51 µM (active).

On to `CC(C)CN1CCC2(CC1)CCN(C(=O)c1cc(C(F)(F)F)cc(C(F)(F)F)c1)CC2`, for which the AC50 entry was “inactive”.

`CN(C)CCCc1c2ccccc2nc2ccc(Cl)cc12`: the activity, negative = inhibition was 7.79% [at 11.4 µM].

Regarding `N#Cc1ccc(OC(=O)c2ccc(N=C(N)N)cc2)cc1`, the activity, negative = inhibition is 14.4% [at 11.4 µM].

`CCN1C(=O)c2cccc3c(NC(=O)c4cccc(N5C(=O)CCC5=O)c4)ccc1c23`: the AC50 result was “inactive”.

`COc1ccc(CNc2nc(-c3ccc4c(c3)OCO4)nc3ccccc23)c(OC)c1`: the AC50 was 7.94 µM (active).

Take `CCOC(=O)N1CCN(C(=O)C(CC)n2nc(C)c3sc4ccccc4c3c2=O)CC1` (configuration not stated): the AC50 was 20 µM (active).

As for `Nc1nc(N)c2nn(-c3ccc(C(=O)O)cc3)nc2n1`, the activity, negative = inhibition was 19.9% [at 11.4 µM].

As to `Cc1cc(C(=O)CSc2nnc(-c3ccccc3)o2)c(C)n1CC1COc2ccccc2O1` (configuration not stated), the AC50 was 1.12 µM (active).

Consider `Cc1[nH]n2c(=O)c3c(nc2c1-c1cccc2ccccc12)CCC3`, for which the AC50 is 8.91 µM (active).

Regarding `Cc1ncc(N=Nc2ccccc2Cl)c(-c2ccccc2)n1`, the AC50 is 14.1 µM (active).

For the molecule `Cc1ccc(OC[C@H](O)[C@H](C)NC(C)C)c2c1CCC2`, the AC50 entry is “inactive”.

Turning to `O=C1[C@@H]2[C@@H](C(=O)N1c1ccc(OCc3ccccc3)cc1)[C@@H]1c3ccccc3[C@@H]2[n+]2ccccc21`, the activity, negative = inhibition is -10.9% [at 11.4 µM].

Take `N#C/C(=C\c1ccc(N2CCCC2)c([N+](=O)[O-])c1)c1nc2ccccc2[nH]1`: the AC50 was 1 µM (active).

Turning to `Cc1cc(C2C(C#N)=C(N)OC3=C2C(=O)CC(C)(C)C3)c(C)s1` (configuration not stated), the AC50 is 4.47 µM (active).

As for `COc1ccc(O[C@H]2C=C[C@@H](c3ccccc3)O[C@@H]2CO/N=C(\C)CCN2CCCCc3nc(C)c(C)cc32)cc1`, the AC50 is 2.51 µM (active).

For `CCN(CC)C(=O)N1CCN(C)CC1`, the AC50 entry is “inactive”.

On to `Cn1c(CNS(=O)(=O)c2ccc(Cl)cc2)n[nH]c1=S`, for which the AC50 entry is “inactive”.

Take `CC(C)CC(c1nnnn1C(C)C)N1CCN(c2ccccc2)CC1` (configuration not stated): the AC50 was 5.01 µM (active).

As to `COc1cccc(-c2nc(NCc3ccccc3OC)c3ccccc3n2)c1`, the AC50 was 7.94 µM (active).

Consider `Cc1cc(NC(=O)CSc2nc3ccsc3c(=O)n2Cc2ccccn2)n[nH]1`, for which the AC50 is 15.8 µM (active).
